Assay results taken from PubChem BioAssay (EPA / NIEHS).
Active and inactive are the calls of the source. How the source made its calls: active means hit-call score of the fitted dose curve at least 0.9, where 1 is the maximum; inactive means score below 0.9.

Assay: CCTE_Shafer_MEA_acute_firing_rate_mean: CCTE's Neural Acute Assay for Mean Firing Rate, Shafer Lab (AID 2284009);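 further: analyzed for loss of signal so actives lower firing rate relative to DMSO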
Summary of the method: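 Percent change in well-mean firing rate was derived from extracellular spikes detected at 8x rms noise (300-5000 Hz band-pass) before and after a 40-min compound exposure. Cultures were primary rat cortical neurons, tested at 0.03-40 uM.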
For `On1ccccc1=S`, the outcome was “inactive”.
With `CC[C@H]1CC[C@H](NCc2cc3c(cc2OC)[C@H]2C[C@H]2C(=O)N3C)[C@H](c2ccccc2)N1` the AC50 was 3.07 µM (active).
For `O=P(OC(CCl)CCl)(OC(CCl)CCl)OC(CCl)CCl`, the outcome was “inactive”.
With `CC[C@H]1OC(=O)[C@H](C)[C@@H](O[C@H]2C[C@@](C)(OC)[C@@H](O)[C@H](C)O2)[C@H](C)[C@@H](O[C@@H]2O[C@H](C)C[C@H](N(C)C)[C@H]2O)[C@](C)(O)C[C@@H](C)C(=O)[C@H](C)[C@@H](O)[C@]1(C)O` the outcome was “inactive”.
With `Cn1c(=O)c2c(ncn2C)n(C)c1=O` the outcome was “inactive”.
With `Cn1cnc([N+](=O)[O-])c1Sc1ncnc2nc[nH]c12` the outcome was “inactive”.
For `CCCCC(CC)COC(=O)CCCCCCCCC(=O)OCC(CC)CCCC` (stereo not given), the outcome was “inactive”.
For `CCCCCCCCCCCCc1ccccc1`, the outcome was “inactive”.
With `O=C(O)CCN(C1(C(=O)NO)CCCC1)S(=O)(=O)c1ccc(Oc2ccc(F)cc2)cc1` the outcome was “inactive”.

Assay: CCTE_Harrill_HTTr_Viability_MCF7: CCTE's 6-hour Cell Viability Assessment for the High-Throughput Transcriptomics (HTTr) Platform, in MCF-7 cells cultured in DMEM + 10% fetal bovine serum, Harrill Lab (AID 2284010)
Summary of the method: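 Cells were dosed with chemicals in an eight-point dilution series, imaged 6 hours later for propidium iodide uptake, and the endpoint was analyzed by bidirectional fitting against DMSO as negative control.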
In the case of `On1ccccc1=S`, the outcome is reported as “inactive”.
In the case of `CCn1nc(Cc2ccccc2)cc1C1CCN(C[C@H]2C[C@H](N(C)[C@@H](C(=O)O)C(C)C)C[C@@H]2c2cccc(F)c2)CC1`, the outcome is reported as “inactive”.
With `CC(C)c1cccc(C(C)C)c1N1C(=O)c2ccc(O)cc2C1=O` the outcome was “inactive”.
In the case of `CC[C@H]1CC[C@H](NCc2cc3c(cc2OC)[C@H]2C[C@H]2C(=O)N3C)[C@H](c2ccccc2)N1`, the outcome is reported as “inactive”.
For `O=c1n(CC2CO2)c(=O)n(CC2CO2)c(=O)n1CC1CO1` (stereo not given), the outcome was “inactive”.
With `O=P(OC(CCl)CCl)(OC(CCl)CCl)OC(CCl)CCl` the outcome was “inactive”.
For `CCCCC(CC)COC(=O)c1ccc(C(=O)OCC(CC)CCCC)cc1` (stereo not given), the outcome was “inactive”.
With `CC(C)CCO` the outcome was “inactive”.
For `Cc1ccc(C)c(O)c1`, the outcome was “inactive”.
With `CC[C@H]1OC(=O)[C@H](C)[C@@H](O[C@H]2C[C@@](C)(OC)[C@@H](O)[C@H](C)O2)[C@H](C)[C@@H](O[C@@H]2O[C@H](C)C[C@H](N(C)C)[C@H]2O)[C@](C)(O)C[C@@H](C)C(=O)[C@H](C)[C@@H](O)[C@]1(C)O` the outcome was “inactive”.
For `Cn1c(=O)c2c(ncn2C)n(C)c1=O`, the outcome was “inactive”.
In the case of `Nc1cccc(N)c1`, the outcome is reported as “inactive”.
For `Cn1cnc([N+](=O)[O-])c1Sc1ncnc2nc[nH]c12`, the outcome was “inactive”.
With `O=C(NS(=O)(=O)/C=C/c1ccccc1)c1ccc(F)cc1Cl` the outcome was “inactive”.
With `CC(C)CC(C)(O)C#CC(C)(O)CC(C)C` (stereo not given) the outcome was “inactive”.
With `Cc1c(-c2cccnc2)c2ccccc2n1CCCCC(=O)O` the outcome was “inactive”.
For `Cn1c(=O)cc(Oc2ccc(F)cc2F)c2cnc(NCC(C)(C)O)nc21`, the outcome was “inactive”.
In the case of `CCCCCCCCCCCCCCCO`, the outcome is reported as “inactive”.
In the case of `CC(=O)OC[C@H]1O[C@@](COC(C)=O)(O[C@H]2O[C@H](COC(C)=O)[C@@H](OC(C)=O)[C@H](OC(C)=O)[C@H]2OC(C)=O)[C@@H](OC(C)=O)[C@@H]1OC(C)=O`, the outcome is reported as “inactive”.
With `CC(=O)OCCC(C)C` the outcome was “inactive”.
For `CCOC(=O)COc1ccc2c(c1)CC(NCC(O)c1cccc(Cl)c1)CC2` (stereo not given), the outcome was “inactive”.
In the case of `CC(C)=CCC/C(C)=C/CO`, the outcome is reported as “inactive”.
For `CCCCC(CC)COC(=O)CCCCCCCCC(=O)OCC(CC)CCCC` (stereo not given), the outcome was “inactive”.
With `CCCCCCCCCCCCc1ccccc1` the outcome was “inactive”.
For `O=C1CCCCCN1`, the outcome was “inactive”.
With `CCCCCCCCO` the outcome was “inactive”.
For `O=C(O)CCN(C1(C(=O)NO)CCCC1)S(=O)(=O)c1ccc(Oc2ccc(F)cc2)cc1`, the outcome was “inactive”.
For `O=C(O)CC(O)C(=O)O` (stereo not given), the outcome was “inactive”.

Assay: CCTE_Harrill_HTTr_Apoptosis_MCF7: CCTE's 6-hour Apoptosis Assessment for the High-Throughput Transcriptomics (HTTr) Platform, in MCF-7 cells cultured in DMEM + 10% fetal bovine serum, Harrill Lab (AID 2284011)
Summary of the method: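 MCF-7 cells in DMEM + 10% FBS exposed 6 h to chemicals over an eight-point dilution series. Caspase-3/7 activation imaged by high-content CellEvent Green staining; fitted bidirectionally versus DMSO.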
With `On1ccccc1=S` the outcome was “inactive”.
In the case of `CCn1nc(Cc2ccccc2)cc1C1CCN(C[C@H]2C[C@H](N(C)[C@@H](C(=O)O)C(C)C)C[C@@H]2c2cccc(F)c2)CC1`, the outcome is reported as “inactive”.
In the case of `CC(C)c1cccc(C(C)C)c1N1C(=O)c2ccc(O)cc2C1=O`, the outcome is reported as “inactive”.
In the case of `CC[C@H]1CC[C@H](NCc2cc3c(cc2OC)[C@H]2C[C@H]2C(=O)N3C)[C@H](c2ccccc2)N1`, the outcome is reported as “inactive”.
For `O=c1n(CC2CO2)c(=O)n(CC2CO2)c(=O)n1CC1CO1` (stereo not given), the outcome was “inactive”.
With `O=P(OC(CCl)CCl)(OC(CCl)CCl)OC(CCl)CCl` the outcome was “inactive”.
For `CCCCC(CC)COC(=O)c1ccc(C(=O)OCC(CC)CCCC)cc1` (stereo not given), the outcome was “inactive”.
With `CC(C)CCO` the outcome was “inactive”.
With `Cc1ccc(C)c(O)c1` the outcome was “inactive”.
In the case of `CC[C@H]1OC(=O)[C@H](C)[C@@H](O[C@H]2C[C@@](C)(OC)[C@@H](O)[C@H](C)O2)[C@H](C)[C@@H](O[C@@H]2O[C@H](C)C[C@H](N(C)C)[C@H]2O)[C@](C)(O)C[C@@H](C)C(=O)[C@H](C)[C@@H](O)[C@]1(C)O`, the outcome is reported as “inactive”.
In the case of `Cn1c(=O)c2c(ncn2C)n(C)c1=O`, the outcome is reported as “inactive”.
With `Nc1cccc(N)c1` the outcome was “inactive”.
With `Cn1cnc([N+](=O)[O-])c1Sc1ncnc2nc[nH]c12` the outcome was “inactive”.
For `O=C(NS(=O)(=O)/C=C/c1ccccc1)c1ccc(F)cc1Cl`, the outcome was “inactive”.
In the case of `CC(C)CC(C)(O)C#CC(C)(O)CC(C)C` (stereo not given), the outcome is reported as “inactive”.
In the case of `Cc1c(-c2cccnc2)c2ccccc2n1CCCCC(=O)O`, the outcome is reported as “inactive”.
For `Cn1c(=O)cc(Oc2ccc(F)cc2F)c2cnc(NCC(C)(C)O)nc21`, the outcome was “inactive”.
With `CCCCCCCCCCCCCCCO` the outcome was “inactive”.
With `CC(=O)OC[C@H]1O[C@@](COC(C)=O)(O[C@H]2O[C@H](COC(C)=O)[C@@H](OC(C)=O)[C@H](OC(C)=O)[C@H]2OC(C)=O)[C@@H](OC(C)=O)[C@@H]1OC(C)=O` the outcome was “inactive”.
For `CC(=O)OCCC(C)C`, the outcome was “inactive”.
For `CCOC(=O)COc1ccc2c(c1)CC(NCC(O)c1cccc(Cl)c1)CC2` (stereo not given), the outcome was “inactive”.
With `CC(C)=CCC/C(C)=C/CO` the outcome was “inactive”.
For `CCCCC(CC)COC(=O)CCCCCCCCC(=O)OCC(CC)CCCC` (stereo not given), the outcome was “inactive”.
For `CCCCCCCCCCCCc1ccccc1`, the outcome was “inactive”.
With `O=C1CCCCCN1` the outcome was “inactive”.
For `CCCCCCCCO`, the outcome was “inactive”.
In the case of `O=C(O)CCN(C1(C(=O)NO)CCCC1)S(=O)(=O)c1ccc(Oc2ccc(F)cc2)cc1`, the outcome is reported as “inactive”.
In the case of `O=C(O)CC(O)C(=O)O` (stereo not given), the outcome is reported as “inactive”.
